# Assay results reported in publication PMC13494018.
# B1: d8r1_design_ppi_674_dldesign_0_cycle1_af2pred (protein)
# chain: SEEKINQAWIDTSKASELILAGEELSVTDPEKGAALIEKGRALAEEAAKAVPSKAEAILSTAEKTLEVAKARAAEVAA
# B2: d8r1_design_ppi_412_dldesign_0_cycle1_af2pred (protein)
# chain: AKAAQLRATSDLYALAYIAEKKVGKALADKLRAAAASGDPAAMLAAAEEAAKAIGEIGKRLYERLVAALA
# B3: d8r1_design_ppi_700_dldesign_0_cycle0_af2pred (protein)
# chain: SENKAKMEEHLAKAKEALLKGDPAAAPLAEAMAKAAKEEGPAALMAAAAAAYAAVVAADPSAAPLASQALAHAAKAAIYLGDS
# B4: d8r1_design_ppi_400_dldesign_0_cycle0_af2pred (protein)
# chain: SAELAAIKAAAENARAGAILLAKESKAETALKFNEAAKERLLKLAAATADAKAAKAVVEEEAKKAEEEIKKIGEE
# B5: d8r1_design_ppi_419_dldesign_0_cycle1_af2pred (protein)
# chain: SALEEKAKEAIEKMEKAAEELKKAAAELKKLDPEAGAAAEAALEAHLAILELAKKFSTKVTLNVAEAMTRGLERALKEAKARIAALK
# B6: d8r1_design_ppi_1429_dldesign_0_cycle1_af2pred (protein)
# chain: SSLKREEILRKTAEAMAEATLAKVRELAKEDPERARRALENMRALLALLGPVAAKIGEEAYARGLAIIAEIA
# B7: d8r1_design_ppi_897_dldesign_0_cycle1_af2pred (protein)
# chain: NPEAKDAALVKIGEGASYVAAASGDTAVARTVFTTSYTGVQEGNLEAAAAAAVATVAAAVDAATAARVAALAAAAVAAYKA
# B8: d8r1_design_ppi_1136_dldesign_0_cycle1_af2pred (protein)
# chain: AAEKEARDLAAADNAIALVKKMLEAGVSPENALATAEAAAALLSPAARARLLAAARAIVAAHEAAKAAAAA
# B9: d8r1_design_ppi_508_dldesign_0_cycle1_af2pred (protein)
# chain: AGKEALAKAIAEVKELVTAAMLANQKSREEGIKTAKEQAEKAKKLAEEAKASPLAAEIVKVLQSGRDFLEKLAEMLKES
# B10: d8r1_design_ppi_1339_dldesign_0_cycle0_af2pred (protein)
# chain: DEAWLAEIKALVSAAVAAAREGDVAALAAAQAAAAALAAAAPASVKPAAANATAGIATLLELTKERLEEKA
# B11: d8r1_design_ppi_882_dldesign_0_cycle0_af2pred (protein)
# chain: MTPEEAAAAARAIGAAAAAAIAASTDLATAGALADAAFRALVALAAAFPEVAPVASAEMAAVAKAFIAKGDAL
# B12: d8r1_design_ppi_1136_dldesign_0_cycle0_af2pred (protein)
# chain: SAAAAARARTAAANAAALAKKMLEAGVSPENARALVEAAAARLTPEAGAALRAEGEALVAEYAARREAEAA
# B13: d8r1_design_ppi_482_dldesign_0_cycle0_af2pred (protein)
# chain: STTDEMIEKIAKAAQEAMKLAKEGKYEEAYALLKKMAEEAAKVSESLGALAKGVAEAMKNWIDKYKAEKA
# B14: d8r1_design_ppi_637_dldesign_0_cycle1_af2pred (protein)
# chain: MTAEAAKAEVRARLEAAGERAAEAAKERGADYEAVLAAARSMAERAAADPDPEAALARGAEALAFLEALEKYYRE
# B15: d8r1_design_ppi_1038_dldesign_0_cycle1_af2pred (protein)
# chain: SDKRLAKNTAEAILRRTKELAKKAAAATAEEAKALAAIAEKGAKSAEAVAKKSGDEETKKLAKEAKEAAKKAKE
# B16: d8r1_design_ppi_482_dldesign_0_cycle1_af2pred (protein)
# chain: SESEEWIKEITDAANQAVALAKAGKTAEAYALLDATAAKAAAKSPSRGALAKGVADAMRVYIDKYAAKKA
# B17: d8r1_design_ppi_323_dldesign_0_cycle1_af2pred (protein)
# chain: SALEEAKRAIAEARELAAEAKARGPAAAPAAAIAANAIAGAELLVELGSYEAATAVARAGIRVARAYLAAV
# B18: d8r1_design_ppi_540_dldesign_0_cycle1_af2pred (protein)
# chain: DKKTETILAGMEAASNAAALLKKDPAAGGAYLLAKAKEVGAAVGNAADIVPAAAAAAADPATAAARLREFVSIVVSSVTS
# B19: d8r1_design_ppi_1124_dldesign_0_cycle1_af2pred (protein)
# chain: STATAAANAAAFSSKGAAVVGDKFAPSVESVLERVVELDPAAGLAAAEAVAAAAAAHPAVRAVAEAVAARARAAL
# B20: d8r1_design_ppi_1102_dldesign_0_cycle1_af2pred (protein)
# chain: DAVREAGVAAAQAIKVALDEGDKELANAVSEAARAAVADPALAPLVKEGAELIIDPEKREQGRELVEKAVAAYKAAQ
# B21: d8r1_design_ppi_753_dldesign_0_cycle0_af2pred (protein)
# chain: SAEAQAALAGARAAVAGAELLVEVAEETGSQGALRAAKRAAEAAEEAARKAAELGAEEEARELEERAREVRERAEKLE
# B22: d8r1_design_ppi_1481_dldesign_0_cycle1_af2pred (protein)
# chain: SSDEDYAALVEGMALASQTYAQARALIAATGAAGGAQARALAQAAAAQLRAAGAKYPSRAAQYDALADGLVRTVTAAAA
# B23: d8r1_design_ppi_345_dldesign_0_cycle1_af2pred (protein)
# chain: ATAEATATKIKTGIEKMLKLSKELGKGALINAAAAAKASAKVMDKLLADPSITPAARAALTAARDEAEKAAKEAEAEAKKL
# B24: d8r1_design_ppi_118_dldesign_0_cycle0_af2pred (protein)
# chain: GLVSLLRAAKNTLESAIEAEDAEKAAKYLAGAAQLLEGAAKLDPRVEPAAKLAKEAAAAAKADIEKGKAKAKEALKAVEELLKEAEEE
# B25: d8r1_design_ppi_753_dldesign_0_cycle1_af2pred (protein)
# chain: NAAAKAALAAAKAAVEGASLLVEVAEKEGSKGMLEAAKRVAEEAIAAAEKAAKLGATEEAAKLKAQAKEVKKRAEKLE
# B26: d8r1_design_ppi_996_dldesign_0_cycle1_af2pred (protein)
# chain: SASDIKAAQKAAAAVLRVAAERFPEVAAVAEPAAETAYNGDAETAIKAILEAAEAIRAAAARLPGGAELRAYADALENIAALLKRLAA
# B27: d8r1_design_ppi_1381_dldesign_0_cycle1_af2pred (protein)
# chain: AAARQELVDRALAALDAARAASPEEAVAIAPKAYGLAVMVGEDPRVQAALEAAAAANPAAAPILNEALALARATAAAQAAARAAA
# B28: d8r1_design_ppi_592_dldesign_0_cycle1_af2pred (protein)
# chain: GDAEDAVRAAENALKSAENYLAKADTLEQAQKAINAAKGAREFIKYAAKLGADPATVAALEKKANAVEEAAKAKAKALA
# B29: d8r1_design_ppi_700_dldesign_0_cycle1_af2pred (protein)
# chain: EETKKKRDEYVKKAGEALLKADPTLTAQAAAIKDAAYNAGPAALMAAMAAAYKAAVAANPANAPYAAEAVNYAAKAAIYAKEA
# B30: d8r1_design_ppi_1493_dldesign_0_cycle1_af2pred (protein)
# chain: AAESEALRQQAIDLAQKAAEIAADDENAEEVKARIDAAIAHLQAGDYAAAAADLLAAAKLASPEARGYILKALLKAMEAA
# B31: d8r1_design_ppi_416_dldesign_0_cycle0_af2pred (protein)
# chain: SEEAARILAETLGTISAQTAAAKAAAAAGDVEAARAAAAAARAAAEEGAKRLEELGNKSGAEALRSIGAATAAHIKALAAKAAA
# B32: d8r1_design_ppi_994_dldesign_0_cycle1_af2pred (protein)
# chain: GKVEELEKKFREELQAAADLIAELRKADPELGKLAAKALAYALANPELGRKLAEEVAAKSPLGAKAAAEILALIETREELLKAEKEA
# B33: d8r1_design_ppi_87_dldesign_0_cycle1_af2pred (protein)
# chain: SEEEFERRIAIAAEQLAAMDAALAAIKASGDAAEKQALLAQLRAAGEEMAKALGPAGAAIAEALLAQAEAALAA
# B34: d8r1_design_ppi_47_dldesign_0_cycle1_af2pred (protein)
# chain: GQAALDAAAKRLDELTKEAEKASPNTGKAVEAIRDGSIRVATALFAAGDAARGRAALENGVAASEKLVEATKS
# B35: d8r1_design_ppi_43_dldesign_0_cycle1_af2pred (protein)
# chain: EEALKKASEALSEAARLAIKNPAYLPAFAATGAAYGKVLEAYKKSPEEAKKAAKELLALYEKEVAAAKAAL
# B36: d8r1_design_ppi_640_dldesign_0_cycle1_af2pred (protein)
# chain: SEEEEKKYEELAKAGAAASKAGAVAAKHPDNPEIKKLADEAGKALSEAFTSDVETAKKLAEKVEALAKAAEALAA
# B37: d8r1_design_ppi_266_dldesign_0_cycle0_af2pred (protein)
# chain: SKVEEAKERFEKVVEEAEKKVKEALAKAKTAEEALKASIEAIKEAASEIAKIYSEVGEEVADLAVEALARLSALTAEAKAAAAKKAAA
# B38: d8r1_design_ppi_1265_dldesign_0_cycle0_af2pred (protein)
# chain: SETEEGAKALIRAAANAAKYLAKKYGELAKKLAELVKKALEAGPEEAVKYLEEAAALAKEAGQKTGGTKAFAALQATLKKAAELKKK
# B39: d8r1_design_ppi_882_dldesign_0_cycle1_af2pred (protein)
# chain: MTPEEAAAEARRIGDGAAAAIAASTDVATAKAIYDRAVTELTALAAAFPEVAHVASAELVKVAKAYIAKGDAL
# Target: PDL1, Q9NZQ7
# Sequence (Q9NZQ7 whole entry): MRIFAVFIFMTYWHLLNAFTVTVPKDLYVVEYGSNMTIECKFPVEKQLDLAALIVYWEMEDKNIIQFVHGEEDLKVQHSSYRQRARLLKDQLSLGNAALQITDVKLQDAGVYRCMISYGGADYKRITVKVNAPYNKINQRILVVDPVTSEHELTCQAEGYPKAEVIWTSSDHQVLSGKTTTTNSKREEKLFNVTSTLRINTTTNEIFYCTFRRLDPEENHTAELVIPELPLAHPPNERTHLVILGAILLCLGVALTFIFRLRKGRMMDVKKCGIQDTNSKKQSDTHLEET
row,Binder,binding in a display sort
1,B1,not found (inactive)
2,B2,not found (inactive)
3,B3,not found (inactive)
4,B4,not found (inactive)
5,B5,not found (inactive)
6,B6,not found (inactive)
7,B7,not found (inactive)
8,B8,not found (inactive)
9,B9,not found (inactive)
10,B10,not found (inactive)
11,B11,not found (inactive)
12,B12,binds (active)
13,B13,not found (inactive)
14,B14,not found (inactive)
15,B15,not found (inactive)
16,B16,binds (active)
17,B17,not found (inactive)
18,B18,not found (inactive)
19,B19,not found (inactive)
20,B20,not found (inactive)

row,Binder,binding in a display sort
1,B21,not found (inactive)
2,B22,binds (active)
3,B23,not found (inactive)
4,B24,not found (inactive)
5,B25,not found (inactive)
6,B26,not found (inactive)
7,B27,not found (inactive)
8,B28,not found (inactive)
9,B29,not found (inactive)
10,B30,binds (active)
11,B31,binds (active)
12,B32,not found (inactive)
13,B33,not found (inactive)
14,B34,not found (inactive)
15,B35,not found (inactive)
16,B36,not found (inactive)
17,B37,not found (inactive)
18,B38,not found (inactive)
19,B39,not found (inactive)
